# Screening results as filed in PubChem BioAssay.
# A selection: hits, their analogues and other compounds. The true share with any hit is near 14%.
# Giardia FBPA inh – blocks Giardia fructose-bisphosphate aldolase activity | purified Giardia FBPA | Potency, µM (highest dose often 59.6 µM), without a hit: at the highest dose activity, negative = inhibition, usual class: inhibitors | hit rate 0.71% among 290,000 | AID 2451; also: potency is read from the fitted curve at half-maximal effect; nearly all actives have a fitted effect of over 55% in size
# Target sequence (A8B2U2 whole entry, looked up): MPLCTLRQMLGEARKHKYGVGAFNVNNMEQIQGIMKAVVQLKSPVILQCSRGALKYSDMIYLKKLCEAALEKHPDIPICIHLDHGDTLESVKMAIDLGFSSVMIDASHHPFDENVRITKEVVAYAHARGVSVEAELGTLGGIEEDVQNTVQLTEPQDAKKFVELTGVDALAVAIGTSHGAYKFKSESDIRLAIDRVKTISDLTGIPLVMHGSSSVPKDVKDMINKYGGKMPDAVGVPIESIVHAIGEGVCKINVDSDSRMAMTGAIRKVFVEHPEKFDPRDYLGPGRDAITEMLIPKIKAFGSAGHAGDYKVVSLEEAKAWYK
#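 40 nM FBPA preincubated 10 min at RT with compound (up to 57.5 uM final), then substrate plus GAPDH/TPI/NAD/arsenate coupling and diaphorase/resazurin added. Fluorescence read after 20 min at RT, 525/598 nm.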
# Pf growth 96h – P. falciparum growth inhibition at 96 hour, primary screen for plastid delayed-death inhibitors | P. falciparum luciferase reporter growth, 96 h | Potency, µM (doses to about 28.7 µM), for the others: at the highest dose activity change, negative = inhibition, most hits filed as inhibitors | hit rate 6.9% among 320,000 | AID 504834; also: potency is read from the fitted curve at half-maximal effect
#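 Compounds incubated with erythrocytes infected by luciferase-expressing P. falciparum (2% hematocrit, 0.05% parasitemia final) for 96 hours, 37 C in 5% CO2. Growth inhibition scored as decreased luciferase luminescence.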
# HCMV antiviral – inhibitors of human cytomegalovirus. activity change, negative = inhibition, % at 57.5 µM. hit rate 4.5% among 410,000. HFF cells, HCMV-luciferase reporter, 72 h; active compounds read low; in the data active = activity change below about -60%; inconclusive = no clear call, values can overlap the other calls; inactive = above about -39%
#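 Luciferase read-out from HCMV-luciferase-infected HFFs (MOI 1 PFU/cell) 72 h post infection at 37C; compounds added after 16 h cell attachment; activity normalized between buffer-only basal and Salinomycin (10uM) inhibitor controls.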
# Sm TGR block – blocks Schistosoma mansoni thioredoxin glutathione reductase; Q962Y6; purified TGR, DTNB reduction, TNB absorbance 405 nm; Potency, µM (titrated, usually from 114 µM), without a hit: top-dose activity change, negative = inhibition, actives largely listed as inhibitors; hit rate 3% among 360,000; also: potency is read from the fitted curve at half-maximal effect; nearly all actives have a fitted effect of over 60% in size
#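 TGR 20 nM + NADPH 100 uM (dispensed conc.), cpd preinc 15 min RT; start with NADPH (500 uM addition) then DTNB (15 mM addition). Kinetic TNB absorbance, 405 nm filter. Four-parameter Hill fit across titration.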
# Pf growth 48h – inhibits P. falciparum growth in the first generation, 48 h; P. falciparum luciferase growth in erythrocytes, 48 h; Potency, µM (highest dose often 28.7 µM), for the others: at the top dose activity change, negative = inhibition, usual class: inhibitors; hit rate 5.9% among 310,000; AID 504832; also: potency is read from the fitted curve at half-maximal effect
#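 Here the parasites carry a stable luciferase gene and grow inside erythrocytes in Albumax-based RPMI medium with compound for one erythrocytic cycle. Activity is scored as loss of luminescent signal.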
# Active calls of the source: *; ? = inconclusive; / = no result given. Unless noted, calls follow the shape of the dose curve; as a rule, active = well fitted curve in the direction sought with a large enough effect; inconclusive = small, poorly fitted or top-dose-only effect, or another doubt; inactive = no such curve, though single readings can be large; an effect the other way counts as inactive or inconclusive. % is scaled to controls: 0 for no effect and ±100 for the full control effect.
SMILES,Giardia FBPA inh,Pf growth 96h,HCMV antiviral,Sm TGR block,Pf growth 48h
FC(F)Oc1ccc(NC(=S)NCc2ccccc2)cc1,2.1%,60.2%,-35.7,-31.5%,14.7%
Cc1ccc(NCC(=O)c2ccccc2)cc1Cl,-0.7%,?,-9.8,-6.6%,?
Cc1cc(CC(=O)O)c2oc(-c3ccoc3)cc(=O)c2c1,/,/,-1.5,/,/
CN(CC(=O)Nc1cccc(F)c1)C(=O)CCCNC(=O)c1ccc(Cl)cc1,/,124.7%,66.1,5.4%,132.0%
COc1ccc(-n2c(C)cc(/C=N/Nc3nc(N4CCOCC4)nc(N4CCOCC4)n3)c2C)cc1,-7.8%,?,-33.1,-17.5%,?
COc1ccc(CN(C)CC(=O)Nc2cccc(S(=O)(=O)N(C)c3ccccc3)c2)c(OC)c1,/,14.7µM*,-15.1,1.7%,?
CC(=O)c1ccc(NC(=S)NC(C)CCc2ccccc2)cc1 (stereo not drawn),-1.4%,9.28µM*,?,2.1%,?
O=C1/C(=C/C=C/c2ccccc2)Oc2c1ccc(O)c2CN1CCN(CCO)CC1,-7.7%,?,0.0,39.8µM*,?
COc1ccc(C[C@H]2CN3C(=NC[C@@H]3Cc3ccc(O)cc3)N2C[C@H](C)NC(=O)c2ccc(C)c(Br)c2)cc1,-13.7%,0.828µM*,/,39.8µM*,1.47µM*
CCCc1ccc(-c2cc(NC(=O)Cc3c(C)[nH]c4ccccc34)ccc2N(C)c2cccnc2)cc1,/,/,50.2,/,/
CCN(CC)CCC(c1ccc(N(C)C)cc1)c1c(OC)cc(OC)c2c(C)cc(=O)oc12 (stereo not drawn),-8.8%,/,/,/,/
COc1cc2c3cc1OCc1c(O)c(OC)cc4c1C(Cc1ccc(cc1)Oc1cc(ccc1O)CC3N(C)CC2)N(C)CC4 (stereo not drawn),1.3%,/,/,/,/
O=[N+]([O-])C(/C=C(\Cl)[N+](=O)[O-])=C1N(Cc2ccc(Cl)nc2)CCN1Cc1ccc(Cl)nc1,-11.8%,6.57µM*,-24.7,-34.5%,2.33µM*
COc1ccccc1-c1nnc(Nc2nc3c(OC)cccc3s2)o1,?,?,-75.9*,2.7%,?
Cc1ccc(C)c(S(=O)(=O)N2CCCOC2CNC(=O)C(=O)NCCc2ccccc2)c1 (stereo not drawn),/,?,?,-4.7%,?
O=C(NCc1ccccc1F)C1CCCN1S(=O)(=O)c1ccc(F)cc1 (stereo not drawn),2.8%,9.6%,57.4,-0.4%,-11.3%
Cc1ccc(S(=O)(=O)N2CCC(=O)N(C(COCc3ccccc3)Cc3ccccc3)CC2)cc1 (stereo not drawn),-4.3%,10.4µM*,-9.1,-4.7%,10.4µM*
Cc1ccc(CNc2nc(N)c([N+](=O)[O-])c(NCCO)n2)cc1,-2.9%,8.28µM*,10.1,20.9%,?
CCOc1ccc(CNC(=O)c2cnc3sc(N4CCC(C)CC4)nn3c2=O)cc1OC,/,/,-5.1,7.8%,/
O=[N+]([O-])c1ccccc1S(=O)(=O)N1CCCc2ccccc21,-8.6%,?,77.0,-22.5%,25.7%
Cc1ccc(C(c2cc(Br)ccc2O)N2CCSCC2)cc1 (stereo not drawn),/,14.7µM*,47.2,1.0%,9.28µM*
C=C1CC[C@@H]2[C@](C)(CO)[C@H](O)CC[C@@]2(C)[C@@H]1/C=C/C1=CCOC1=O,2.8%,1.1%,?,39.8µM*,5.9%
OCC#Cc1ncc(C(F)(F)F)cc1Cl,5.5%,0.0%,7.5,44.7µM*,-4.9%
CC(C)C(=O)N1CCC(Cc2ccccc2)CC1,15.0%,?,6.7,0.1%,29.7%
CCc1ccc(C2c3c(-c4cc(C)ccc4O)n[nH]c3C(=O)N2Cc2cccnc2)cc1 (stereo not drawn),/,/,-11.4,12.0%,/
SMILES,Giardia FBPA inh,Pf growth 96h,HCMV antiviral,Sm TGR block,Pf growth 48h
CC1CCCN(C(=O)N2c3ccccc3Sc3ccccc32)C1 (stereo not drawn),1.6%,?,-67.9*,-19.6%,/
O=C(Cn1cc(C(=O)c2cccs2)c2ccccc21)Nc1ccc(Br)cc1,/,/,-22.6,-7.3%,/
C#CCN1C(=O)C(O)(CC(=O)c2ccc(OC)c(OC)c2)c2cc(Br)ccc21 (stereo not drawn),/,/,-62.0*,-12.3%,/
O=C1C(Cl)=C(NC2CCCCC2)C(=O)N1c1ccc(Cl)cc1,-1.2%,9.28µM*,84.1,4.0%,?
Cc1ccc(NC(=S)Nc2cccc(-c3n[nH]c(=S)o3)c2)cc1,6.2%,16.1%,-34.3,12.6µM*,2.2%
COc1ccc(OC)c(NC(=O)c2cccc(S(=O)(=O)N(Cc3ccccc3)c3ccccc3OC)c2)c1,-3.6%,7.38µM*,5.1,-6.5%,14.7µM*
COc1ccc(CCNS(=O)(=O)c2c(C)[nH]c(C)c2C(=O)N2CCCCC2)cc1OC,-15.2%,?,-16.1,0.7%,?
COc1cccc2c1NC(C(=O)O)C1CC=CC21 (stereo not drawn),?,79.9%,/,7.08µM*,-15.7%
COc1ccccc1C(=O)NNC(=O)c1ccc(Br)cc1,-13.6%,12.4%,22.1,-19.7%,23.3%
C#CCOCCOCCOCCNc1nc(N2CCN(C(=O)[C@H]([C@@H](C)O)n3cc(CCCCN)nn3)CC2)nc(N2CCN(C(=O)[C@H]([C@@H](C)CC)n3cc(CCCN=C(N)N)nn3)CC2)n1,-1.6%,4.65µM*,-29.7,-3.4%,?
CCOC(=O)c1cnc2c(OC)cccc2c1Nc1ccc2c(c1)OCCO2,-13.3%,?,-37.4,-9.6%,2.33µM*
COc1ccc(CCNC(=O)CC2SC(N)=NC2=O)cc1OC (stereo not drawn),-0.8%,13.7%,-12.3,/,-11.0%
Cc1cc(C(=O)N/N=C/c2ccc(O)c(O)c2O)c(C)n1-c1ccccc1,15.8µM*,1.3%,?,39.8µM*,11.7µM*
Cc1ccc(NC(=O)CSc2nnc3ccccn23)cc1S(=O)(=O)N1CCOCC1,8.6%,?,-18.4,43.5%,?
CCOC(=O)N1CCN(C(=O)CSc2nnc(CNC(=O)c3c(F)cccc3Cl)o2)CC1,7.0%,11.7µM*,-16.2,-5.3%,13.5%
COc1ccc([C@H]2C(C(=O)O)=C[C@@H](C(C)(C)C)N2S(=O)(=O)c2ccccc2)cc1,/,/,2.2,/,/
O=C(CC(c1ccccc1)c1ccccc1)Nc1ccc(C(=O)O)cc1,14.2%,-16.3%,-18.7,-2.3%,-0.1%
CCOC(=O)C1=CCN(S(=O)(=O)c2ccc([N+](=O)[O-])cc2)C1c1ccc(C)cc1 (stereo not drawn),/,/,1.8,/,/
Cc1ccc(-c2cc(C(=O)NCCCn3ccnc3)c3cc(Br)ccc3n2)o1,-1.8%,?,/,1.58µM*,9.28µM*
